Screening data: PubChem, several laboratories
A selection: hits, their analogues and other compounds. The true share with any hit is near 3.1%.
Bead autofluor – counter-screen for toxin protease inhibitors: compound fluorescence; compound autofluorescence counterscreen, microsphere flow cytometry; stronger effect = higher value; AID 624483; fluorescence intensity (no concentration beside the values); 3.1% of 360,000 active; in the data active = fluorescence intensity above about 16000; inconclusive = no clear call, values can overlap the other calls
Anthrax LF inh2 – inhibitors of Bacillus anthracis lethal factor protease. AID 588501. inhibition, % at 10 µM. multiplex microsphere protease cleavage assay, LF. 0.12% of 360,000 active. P15917
Target sequence (P15917 whole entry, looked up): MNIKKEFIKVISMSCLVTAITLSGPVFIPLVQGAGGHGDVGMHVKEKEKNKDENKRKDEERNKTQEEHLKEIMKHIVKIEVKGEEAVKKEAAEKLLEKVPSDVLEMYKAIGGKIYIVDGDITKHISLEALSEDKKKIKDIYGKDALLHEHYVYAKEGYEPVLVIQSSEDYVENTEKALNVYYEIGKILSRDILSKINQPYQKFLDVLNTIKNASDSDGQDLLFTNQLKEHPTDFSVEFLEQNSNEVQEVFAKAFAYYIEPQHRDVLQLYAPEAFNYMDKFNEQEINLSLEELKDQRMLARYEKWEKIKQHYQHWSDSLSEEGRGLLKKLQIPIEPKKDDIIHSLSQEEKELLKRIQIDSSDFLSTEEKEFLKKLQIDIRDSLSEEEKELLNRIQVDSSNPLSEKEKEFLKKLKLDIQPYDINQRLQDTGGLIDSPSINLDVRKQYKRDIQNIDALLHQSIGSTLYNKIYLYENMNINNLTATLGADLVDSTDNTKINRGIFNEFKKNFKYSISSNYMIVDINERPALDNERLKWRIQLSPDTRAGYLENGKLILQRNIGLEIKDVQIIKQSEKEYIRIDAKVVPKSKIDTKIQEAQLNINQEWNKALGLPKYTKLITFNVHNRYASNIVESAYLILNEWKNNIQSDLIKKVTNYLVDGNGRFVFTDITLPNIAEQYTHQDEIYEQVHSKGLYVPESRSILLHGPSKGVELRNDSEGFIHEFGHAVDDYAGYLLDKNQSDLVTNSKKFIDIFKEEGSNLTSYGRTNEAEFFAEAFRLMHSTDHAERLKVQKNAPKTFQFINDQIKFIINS
BoNT A protease – BoNT A light chain protease inhibition. 0.17% of 360,000 active. multiplex microsphere protease substrate cleavage, flow cytometry. AID 588499. inhibition, % at 10 µM
BoNT-F LC inh – BoNT F light chain protease inhibition | Multiplex microsphere protease cleavage assay, flow cytometry | inhibition, % at 10 µM | 0.22% of 360,000 active | AID 588497; in the data active = inhibition above about 35%, passing the limit was not always enough; inconclusive = no clear call, values can overlap the other calls
SSB-PriA inh – inhibitors of Klebsiella pneumoniae PriA binding to SSB C-terminal tail | AlphaScreen SSBct-PriA binding, biotinylated peptide | inhibition, % at 33 µM | 0.6% of 430,000 active; in the data active = inhibition mostly above about 37%, no sharp cut-off; inactive = mostly below about 20%
BoNTA LC inh 1 – BoNT/A light chain protease inhibition. inhibition, % at 10 µM. multiplex microsphere protease assay, flow cytometry. 3% of 720 active. AID 602139. shares compounds with BoNT-F LC inh; in the data active = inhibition above about 32%
BoNTF LC inh 1 – BoNT/F light chain protease inhibition | multiplex microsphere protease cleavage assay, flow cytometry | shares compounds with BoNT-F LC inh | 720 tested, under 10 active | inhibition, % at 10 µM; call rule not given here
Anthrax LF CP1 – Bacillus anthracis lethal factor protease inhibition; AID 602142; shares compounds with BoNT-F LC inh; 720 tested, under 10 active; inhibition, % at 10 µM; multiplex microsphere protease cleavage assay, LF; call rule not given here
Numbers stand for hits; i = inactive; ? = inconclusive; nt = not tested or not shown. Rule as the data show it, unless noted: active = inhibition above about 30%; inconclusive = no clear call, values can overlap the other calls; inactive = below that.

SMILES | Bead autofluor | Anthrax LF inh2 | BoNT A protease | BoNT-F LC inh | SSB-PriA inh | BoNTA LC inh 1 | BoNTF LC inh 1 | Anthrax LF CP1
Cc1cc(-c2cccs2)c2c(N)c(C(=O)c3ccc4c(c3)OCO4)sc2n1 | i | i | 56 | i | i | i | i | i
O=C(NC1CS(=O)(=O)CC1NCc1ccccc1)c1ccccc1 (stereo not given) | i | i | i | 72 | i | i | i | i
N/C(=N\OC(=O)Cc1ccccc1)c1ccccn1 | i | i | i | i | nt | nt | nt | nt
CC(=O)Nc1ccc(NC(=O)CSc2nc(CC(=O)N3CCC4(CC3)OCCO4)cs2)cc1 | nt | nt | nt | nt | i | nt | nt | nt
O=C(Nc1c[nH]c(=O)[nH]c1=O)c1cc([N+](=O)[O-])cc([N+](=O)[O-])c1 | i | i | i | 135 | i | i | 76 | i
CCN(C(=O)COc1nc(C)cc(C)c1C#N)c1ccccc1 | i | 38 | i | i | i | i | i | i
O=C(NC12CC3CC(CC(C3)C1)C2)c1ccccc1 | i | i | i | i | i | nt | nt | nt
COc1ccc(S(=O)(=O)NCCNc2cc(Nc3ccccn3)ncn2)cc1C | nt | nt | nt | nt | i | nt | nt | nt
Cc1c(NC(=O)c2ccc(C(=O)Nc3c(C)n(C)n(-c4ccccc4)c3=O)cc2)c(=O)n(-c2ccccc2)n1C | nt | nt | nt | nt | i | nt | nt | nt
Cc1cc(C)c2cc(C(c3nnnn3C3CCCC3)N3CCOCC3)c(=O)[nH]c2c1 (stereo not given) | i | i | i | i | i | i | i | i
CCNC(=S)NN=Cc1sc(N2CCCCC2)nc1-c1cccs1 | nt | nt | nt | nt | i | nt | nt | nt
O=C(Nc1cc(Cl)cc(Cl)c1)c1ccc(N2C(=O)CCC2=O)cc1 | nt | nt | nt | nt | i | nt | nt | nt
Cc1ccc(S(=O)(=O)CC(=O)Nc2ccc(Cl)cc2C(=O)c2ccccc2)cc1 | nt | nt | nt | nt | i | nt | nt | nt
O=C(/C=C/c1ccc(-c2ccccc2[N+](=O)[O-])o1)c1ccc(F)cc1 | i | i | i | i | i | nt | nt | nt
Clc1cccc(CONC=Nc2ncnc3sccc23)c1 | nt | nt | nt | nt | i | nt | nt | nt
Brc1cccc(OCCCCN2CCCCC2)c1 | i | i | i | 35 | i | i | i | i
CCCCCCOc1ccc(C(=O)Nc2ccc(Br)cn2)cc1 | nt | nt | nt | nt | i | nt | nt | nt
O=S(=O)(c1ccc2ccccc2c1)N1CCN(c2ccc(Cl)c(Cl)c2)CC1 | nt | nt | nt | nt | i | nt | nt | nt
c1ccc(CSC2=NCCN2)cc1 | nt | nt | nt | nt | i | nt | nt | nt
CC(=O)NCCC(=O)N1CCCC(N2CCN(c3cccc(Cl)c3)CC2)C1 (stereo not given) | i | i | i | 42 | i | i | i | i
O=S1(=O)CC(O)C(NCc2ccccc2)C1 (stereo not given) | nt | nt | nt | nt | i | nt | nt | nt
CCOC(=O)CSc1nc2sc3c(c2c(=O)n1-c1ccc(OCC)cc1)CCN(C)C3 | i | i | 53 | i | i | i | i | i
CC(C)(C)c1cc(C(=O)CCN2CCOCC2)cc(C(C)(C)C)c1O | i | i | i | i | i | i | i | i
CCCN1CCc2c(sc3nc(SC)n(-c4ccccc4)c(=O)c23)C1 | i | i | 33 | i | i | i | i | i
Cc1cc(=O)[nH]c(NN=Cc2ccc3c(c2)OCCO3)n1 | nt | nt | nt | nt | i | nt | nt | nt
SMILES | Bead autofluor | Anthrax LF inh2 | BoNT A protease | BoNT-F LC inh | SSB-PriA inh | BoNTA LC inh 1 | BoNTF LC inh 1 | Anthrax LF CP1
O=C(Nc1ccccc1)OC1CCCCc2cccnc21 (stereo not given) | i | 30 | ? | ? | i | i | i | i
O=C(NN1C(=O)/C(=C/c2ccc3c(c2)OCO3)SC1=S)c1ccc([N+](=O)[O-])cc1 | nt | nt | nt | nt | i | nt | nt | nt
Cc1ccc(-c2nc3cc(Br)cnc3nc2-c2ccc(C)cc2)cc1 | i | i | 46 | i | i | i | i | i
O=C(Nc1nc(-c2ccccc2)c(-c2ccccc2)s1)c1ccc(S(=O)(=O)N2CCCCC2)cc1 | i | i | i | i | i | i | i | i
Cn1cc(CC(=O)NCCCN2CCCC2)c2ccccc21 | i | i | i | 36 | i | i | i | i
N#CCSc1nc2ccccc2c(=O)n1CC1CCCC1 | i | i | i | i | i | nt | nt | nt
O=C(CCCCCn1c(=S)[nH]c2cc3c(cc2c1=O)OCO3)N1CCN(c2ccccc2)CC1 | i | i | i | i | i | nt | nt | nt
Cc1cccc(-n2c(CNC(=O)COc3ccccc3)nnc2SCC(=O)Nc2nccs2)c1 | i | i | i | i | i | nt | nt | nt
Cc1cccc2cc(C(c3nnnn3C3CCCC3)N3CCOCC3)c(=O)[nH]c12 (stereo not given) | 21873 | i | ? | i | i | i | i | i
Cc1nc2c(C)cccc2c2c1CCN2c1ccccc1F | i | 35 | ? | ? | i | i | i | i
Cc1cccc(CSc2nnnn2-c2ccccc2)c1 | i | i | i | i | i | nt | nt | nt
COc1ccc(Cn2c(=O)[nH]c3cc(OC)c(OC)cc3c2=O)cc1 | i | i | i | 36 | i | i | i | i
COc1ccc(C(=O)Nc2nc(-c3ccc([N+](=O)[O-])cc3)c(-c3ccc(OC)cc3)s2)cc1 | i | 33 | 38 | i | i | i | i | i
CCOc1cn(-c2ccc(F)cc2)nc1C(=O)N1CCN(C(=O)c2ccco2)CC1 | nt | nt | nt | nt | i | nt | nt | nt
COCCN1C(=O)C(=O)C(=C(O)c2ccc(S(=O)(=O)N3CCCCC3)cc2)C1c1ccc(OC)cc1 (stereo not given) | nt | nt | nt | nt | i | nt | nt | nt
COc1ccc(S(=O)(=O)N(C)C)cc1NC(=O)CCNC(=O)c1ccco1 | i | i | i | 41 | i | i | i | i
Cc1cc(C)n(-c2nc3ccccc3nc2N2CCN(S(=O)(=O)c3ccc4ccccc4c3)CC2)n1 | i | i | 34 | i | i | i | i | i
CC(/C=C/c1ccc2c(c1)OCO2)=NNC(=O)c1ccccc1 | nt | nt | nt | nt | i | nt | nt | nt
Cc1ccc(NC(=O)CCCCCC2NC(=O)NC2C)cc1 (stereo not given) | i | i | i | 71 | i | i | i | i
COc1cccc(N2CCN(Cc3nc(N)nc(Nc4ccccc4OC)n3)CC2)c1 | i | i | i | i | i | nt | nt | nt
O=C(NN=CC1CC=CCC1)c1ccc(Br)o1 (stereo not given) | nt | nt | nt | nt | i | nt | nt | nt
CS(=O)(=O)c1ccc(NS(=O)(=O)c2cccs2)cc1 | nt | nt | nt | nt | i | nt | nt | nt
COc1ccc(C(=O)c2sc3nc(C)cc(-c4cccs4)c3c2N)cc1 | i | i | 56 | i | i | i | i | i
O=C(Nc1cccc(C(F)(F)F)c1)c1sc(Cl)nc1C(F)(F)F | i | 33 | i | 40 | i | i | i | i
CCOC(=O)c1c(NC(=O)Nc2ccc(Cl)cc2)sc(C)c1C | 27117 | 41 | i | i | i | i | i | i
SMILES | Bead autofluor | Anthrax LF inh2 | BoNT A protease | BoNT-F LC inh | SSB-PriA inh | BoNTA LC inh 1 | BoNTF LC inh 1 | Anthrax LF CP1
Cc1ccc(-c2csc(NC(=O)c3ccccc3F)c2C(=O)O)cc1 | i | i | i | 35 | i | i | i | i
Cc1ccc(C)c2nc3sc(C(=O)N4CCCc5ccccc54)c(N)c3cc12 | i | 30 | i | i | i | i | i | i
CCOC(=O)C1CCN(CC(=O)c2c(C)n(C)c3ccc(OC)cc23)CC1 | i | i | i | 39 | i | i | i | i
CCOC(=O)Cn1c2ccc(F)cc2c2nc(C)sc21 | i | i | i | i | i | nt | nt | nt
O=C(NCC(O)Cc1ccccc1)Nc1ccc(F)cc1 (stereo not given) | nt | nt | nt | nt | i | nt | nt | nt
Nc1ccc(S(=O)(=O)Nc2nccc(/C=C/c3cccc(Br)c3)n2)cc1 | i | i | i | 37 | i | i | i | i
O=C(Nc1c[nH]c(=O)[nH]c1=O)c1ccc2c(c1)C(=O)N(c1cccc([N+](=O)[O-])c1)C2=O | i | i | i | i | i | nt | nt | nt
